Screening data (PubChem BioAssay)
Anthrax LF prot: blocks Bacillus anthracis lethal factor protease. actives 0.12% (n = 360,000). AID 588501. multiplex microsphere protease cleavage assay, LF. P15917. inhibition, % at 10 µM; in the data active = inhibition above about 30%; inconclusive = no clear call, values can overlap the other calls; note: plate controls were buffer without enzyme for full effect and enzyme alone for no effect
BoNT F protease: BoNT F light chain protease inhibition. actives 0.22% (n = 360,000). Multiplex microsphere protease cleavage assay, flow cytometry. inhibition, % at 10 µM; in the data active = inhibition above about 35%, passing the limit was not always enough; inconclusive = no clear call, values can overlap the other calls; note: plate controls were buffer without enzyme for full effect and enzyme alone for no effect
VHR inh abs: DUSP3 (human) phosphatase inhibition; AID 1654; actives 0.52% (n = 290,000); inhibition, % at 13.3 µM; recombinant VHR phosphatase, pNPP absorbance; in the data active = inhibition above about 50%
Target sequence (P51452 whole entry, looked up): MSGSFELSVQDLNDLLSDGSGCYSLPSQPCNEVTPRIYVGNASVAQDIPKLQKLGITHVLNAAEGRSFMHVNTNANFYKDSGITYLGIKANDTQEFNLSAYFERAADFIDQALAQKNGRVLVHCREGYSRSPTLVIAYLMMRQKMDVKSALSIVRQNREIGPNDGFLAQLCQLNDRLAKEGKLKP
3CLpro inhibitor: SARS-CoV 3CLpro protease inhibition. P0C6X7. recombinant SARS-CoV 3CLpro, quenched FRET peptide cleavage. inhibition, % at 6 µM. actives 0.14% (n = 290,000); in the data active = inhibition above about 12%
BoNT-A LC inh2: blocks Botulinum neurotoxin A light chain protease; multiplex microsphere protease substrate cleavage, flow cytometry; inhibition, % at 10 µM; actives 0.17% (n = 360,000); AID 588499; in the data active = inhibition above about 30%; inconclusive = no clear call, values can overlap the other calls; note: plate controls were buffer without enzyme for full effect and enzyme alone for no effect
Bead autofluor: counter-screen for toxin protease inhibitors: compound fluorescence. compound autofluorescence counterscreen, microsphere flow cytometry; stronger effect = higher value. fluorescence intensity (test concentration not listed). actives 3.1% (n = 360,000). AID 624483; in the data active = fluorescence intensity above about 16000; inconclusive = no clear call, values can overlap the other calls
BoNTA LC inh 2: BoNT/A light chain protease inhibition | shares compounds with BoNT-A LC inh2 | multiplex microsphere protease cleavage assay, flow cytometry | inhibition, % at 10 µM | actives 10% (n = 150) | AID 602325; in the data active = inhibition above about 24%
Anthrax LF CP2: Bacillus anthracis lethal factor protease inhibition. AID 602327. actives 7% (n = 150). multiplex microsphere protease cleavage assay. shares compounds with BoNT-A LC inh2. inhibition, % at 10 µM
BoNT-F LC CP2: inhibitors of botulinum neurotoxin F light chain protease | shares compounds with BoNT-A LC inh2 | multiplex microsphere protease cleavage assay, flow cytometry | inhibition, % at 10 µM | actives 7% (n = 150) | AID 602336
An asterisk follows results filed as active; ? = inconclusive; / = no result given. The list is not random: actives were taken first. Their share in the collection is about 3.9%. Cut-off read from the data, not from the text of the source, unless noted: active = inhibition above about 25%; inactive = the rest.

SMILES	Anthrax LF prot	BoNT F protease	VHR inh abs	3CLpro inhibitor	BoNT-A LC inh2	Bead autofluor	BoNTA LC inh 2	Anthrax LF CP2	BoNT-F LC CP2
CC1CC(C)CN(S(=O)(=O)c2ccc(C(=O)N(C)Cc3ccccc3)cc2)C1 (configuration not stated)	-1	-2	/	/	-1	5429	/	/	/
Cc1cc2nc(-c3ccc(F)cc3)c(Cc3cccc(Cl)c3)n2c(C)c1Br	-1	-6	/	/	2	4535	3	0	6
CCOc1ccc(CCNC(=O)C(CCC(N)=O)NC(=O)OCc2ccccc2)cc1OCC (configuration not stated)	4	-1	-7	3	0	4151	/	/	/
Cc1nc2ccc(NC(=O)[C@@H](NC(=O)c3c(F)cccc3F)C(C)C)cc2s1	40*	14	/	/	18	8879	8	15	30*
Cc1cc2ccccc2n1CCNC(=O)C1CC1	44*	23	33	-4	69*	3417	9	10	4
O=C(CNS(=O)(=O)c1ccc(Cl)c(C(F)(F)F)c1)NC1CCCCCC1	-3	3	/	/	2	7720	/	/	/
COCCN(C(=O)CSc1nnc(C)n1-c1ccccc1)c1c(N)n(Cc2ccccc2)c(=O)[nH]c1=O	-1	-2	7	-3	0	2092	/	/	/
CC(Oc1ccccc1F)c1nnc(SCC(=O)c2c(N)n(C3CC3)c(=O)[nH]c2=O)o1 (configuration not stated)	98*	91*	/	/	96*	5129	1	0	0
Cc1nnc(NC(=O)C2CCCN2S(=O)(=O)c2ccc(Cl)cc2)s1 (configuration not stated)	-7	-3	18	0	-1	4411	/	/	/
COc1ccc2c(c1)nc(-c1cccc(Br)c1)c(=O)n2C(c1ccccn1)c1nc2ccccc2[nH]1 (configuration not stated)	24	-2	/	/	30*	3816	12	8	10
OCCN(Cc1ccccc1)Cc1cccc(Cl)c1Cl	-5	2	-3	-2	0	11501	/	/	/
Cn1ccc2c(-c3ccccc3F)cc3c(c21)C1CCC3C1 (configuration not stated)	-8	2	/	/	3	5841	2	-3	-1
CC(NCCN(C)C)C1CCC2C3CCc4cc(O)ccc4C3CCC12C (configuration not stated)	-3	-30	/	/	0	4198	/	/	/
O=C(c1ccc([N+](=O)[O-])s1)N1CCN(c2ccc(C(F)(F)F)cn2)CC1	-1	-5	11	-2	-2	4886	/	/	/
COc1ccc2cc3cc(C(=O)NCCCN4CCOCC4)oc3nc2c1	-3	-19	21	1	0	2791	/	/	/
Cc1cc2nc(-c3ccccc3)c(Cc3cccc(Cl)c3)n2c(C)c1Br	-4	-3	/	/	-1	4680	16	-4	12
CCN1CCN(C(=O)CN(C)S(=O)(=O)c2ccc(OC)c(C)c2)CC1	2	5	12	3	1	10781	/	/	/
Cn1ccc2c(-c3ccc(C(C)(C)C)cc3)cc3c(c21)C1CCC3C1 (configuration not stated)	-5	0	/	/	-1	5412	2	-3	-4
Oc1ccc(Cl)cc1Sc1cc(Cl)ccc1O	-9	3	/	/	0	2987	/	/	/
O=C(Nc1ccccc1OC(F)F)c1ccc(F)cc1	-2	0	-8	1	0	3552	/	/	/
COc1cccc(C(C)NC(=O)Nc2ccccc2Cl)c1 (configuration not stated)	-2	2	-25	8	0	2379	/	/	/
COc1ccccc1-c1cc2c(c3c1ccn3C)C1CCC2C1 (configuration not stated)	30*	-10	/	/	12	4225	4	0	-6
COc1ccccc1NS(=O)(=O)c1cccc(C(=O)NCC2(N3CCCCC3)CCCCC2)c1	-3	0	/	/	1	5791	/	/	/
N#Cc1c(Cl)nc(Cl)c2c1CCN(Cc1ccccc1)C2	2	-9	2	-4	6	3547	/	/	/
